Laboratory results from PubChem BioAssay (Tox21).
Inconclusive results are not listed. A call without a number means that no potency is given here. Active and inactive are the calls of the source. Unless noted, the call rests on the fitted dose curve; in most records, active means well fitted curve in the direction sought with a large enough effect in the repeat runs; inconclusive means weak or mixed curves; inactive means no such curve, though single readings can be large; an effect the other way counts as inactive or inconclusive.

Experiments:
[1] = qHTS assay to identify small molecule antagonists of the androgen receptor (AR) signaling pathway using the MDA cell line in the presence of 0.5 nM R1881 - cell viability counter screen (AID 1259242); further: nearly all actives have a fitted effect of over 45% in size; further: potency means the concentration at half of the fitted maximal effect
Summary of the method: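 MDA-kb2 cells (MMTV-luciferase, AR/GR responsive) were treated with compounds plus 0.5 nM R1881 (final) for 16 hr at 37C, 0% CO2. Viability was then read in the same wells as live-cell protease fluorescence (CellTiter-Fluor, 30 min).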

[2] = qHTS assay to identify small molecule phospholipidosis (PLD) inducers (AID 1259344; active means well fitted curve in the direction sought with a large enough effect; an effect the other way counts as inactive or inconclusive)
Summary of the method: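 Phospholipidosis is scored by imaging LipidTOX-stained pits in HepG2 cells exposed to compound for 24 h at 37 C; pit counts and integrated intensities per well and per cell serve as outputs.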

[3] = qHTS assay to identify small molecule HDAC inhibitors (AID 1259364); further: top concentration of the series differs between compounds; nearly all actives have a fitted effect of over 45% in size
Summary of the method: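 Wild-type HCT-116 cells, plated overnight at 37 C, exposed to compounds 2 hr at 37 C; luminogenic HDAC-Glo substrate then added 30 min at room temperature. Luminescence reports relative endogenous class I/II HDAC activity.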

[4] = qHTS assay to identify small molecule HDAC inhibitors - cell viability counter screen (AID 1259365); further: series mostly up to about 92 µM; nearly all actives have a fitted effect of over 50% in size
Summary of the method: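 Counter screen in wild-type HCT-116 cells: compounds dissolved in DMSO are pin-transferred onto overnight-plated cells and left 2hr at 37C. ATP-based CellTiter-Glo luminescence then measures viable cells.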

[5] = qHTS assay to identify small molecule agonists of the sonic hedgehog signaling (Shh) pathway - cell viability counter screen (AID 1259366); further: nearly all actives have a fitted effect of over 50% in size; further: potency means the concentration at half of the fitted maximal effect
Summary of the method: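 Cells are plated at 2,000 per well and left 4hr at 37C, 5% CO2 before compound addition. After 23hr of treatment, CellTiter-Fluor reagent is added for 1hr at 37C and fluorescence is measured.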

[6] = qHTS assay to identify small molecule antagonists of the sonic hedgehog signaling (Shh) pathway - cell viability counter screen (AID 1259367); further: nearly all actives have a fitted effect of over 55% in size; further: potency means the concentration at half of the fitted maximal effect
Summary of the method: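 Cells: 3T3 Gli1-Luc, 2,000/well, 4 hr pre-incubation. Compounds in DMSO, then conditioned medium. Incubation 24 hr, 37C, 5% CO2. CellTiter-Fluor at 23 hr, 1 hr, fluorescence.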

[7] = qHTS assay to identify small molecule agonists of the sonic hedgehog signaling (Shh) pathway (AID 1259368; calls by dose curve;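 further: NIH/3T3-derived 3T3Gli1-Luc cells carrying a stable Gli1-driven firefly luciferase reporter; series mostly up to about 92 µM; nearly all actives have a fitted effect of over 15% in size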)
Summary of the method: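 NIH/3T3-derived 3T3Gli1-Luc cells with stably integrated Gli1-driven firefly luciferase, 2,000 cells/well, compounds added after 4 hr. Incubated 24 hr at 37C, 5% CO2; luminescence read after 30 min with luciferase reagent at room temperature.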

[8] = qHTS assay to identify small molecule antagonists of the sonic hedgehog signaling (Shh) pathway (AID 1259369; calls by dose curve; further: nearly all actives have a fitted effect of over 45% in size; further: potency means the concentration at half of the fitted maximal effect)
Summary of the method: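 NIH/3T3-derived Gli1-Luc reporter cells plated 4 h, dosed with compound, then stimulated with conditioned medium for 24 h at 37 C. Firefly luciferase luminescence read after 30 min with detection reagent at room temperature.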

[9] = target: Estrogen receptor (Homo sapiens) (UniProt P03372); assay: qHTS assay to identify small molecule antagonists of the estrogen receptor alpha (ER-alpha) signaling pathway using the BG1 cell line in the presence of 0.1 nM 17-beta-estradiol (AID 1259244); further: nearly all actives have a fitted effect of over 50% in size
Chain of Estrogen receptor (Homo sapiens) (P03372 whole entry, looked up): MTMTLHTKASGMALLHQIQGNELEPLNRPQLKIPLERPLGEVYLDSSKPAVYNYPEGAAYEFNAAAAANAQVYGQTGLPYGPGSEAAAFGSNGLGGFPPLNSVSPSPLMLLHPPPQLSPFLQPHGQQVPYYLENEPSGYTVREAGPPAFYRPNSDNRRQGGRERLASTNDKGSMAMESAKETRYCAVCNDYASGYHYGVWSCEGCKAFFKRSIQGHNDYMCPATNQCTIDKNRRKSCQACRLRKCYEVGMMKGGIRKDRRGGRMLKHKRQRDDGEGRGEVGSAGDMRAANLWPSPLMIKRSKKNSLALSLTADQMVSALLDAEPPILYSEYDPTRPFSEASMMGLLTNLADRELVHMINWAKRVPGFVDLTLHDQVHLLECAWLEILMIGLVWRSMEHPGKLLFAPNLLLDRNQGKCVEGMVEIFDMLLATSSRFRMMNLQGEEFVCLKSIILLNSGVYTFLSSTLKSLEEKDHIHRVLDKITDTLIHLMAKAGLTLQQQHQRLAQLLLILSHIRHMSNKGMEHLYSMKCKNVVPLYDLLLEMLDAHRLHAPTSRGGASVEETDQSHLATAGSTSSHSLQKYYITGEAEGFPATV
Summary of the method: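 VM7Luc4E2 cells (endogenous full-length ER-alpha, 4×ERE-luciferase), kept 5 days in phenol red-free, charcoal-stripped FBS medium; 4,000 cells/well. Compounds added with 0.1 nM (final) 17beta-estradiol, 22 hr at 37C; luminescence read with ONE-Glo after 30 min.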

| SMILES | Potency [1] | Potency [2] | Potency [3] | Potency [4] | Potency [5] | Potency [6] | Potency [7] | Potency [8] | Potency [9] |
| --- | --- | --- | --- | --- | --- | --- | --- | --- | --- |
| Brc1ccccc1-c1ccccc1 | inactive | inactive | inactive | inactive | inactive | inactive | inactive | inactive | – |
| C=CC(=O)OCC(O)COc1ccccc1 (centres undefined) | inactive | – | – | – | 27.3 µM (active) | inactive | inactive | inactive | inactive |
| O=C(O)CCn1c2c(c3ccccc31)C[C@H](NS(=O)(=O)c1ccc(F)cc1)CC2 | inactive | – | inactive | inactive | inactive | inactive | inactive | inactive | – |
| Cc1ccc(N)cc1O | inactive | inactive | – | inactive | inactive | inactive | inactive | – | – |
| C1CC(COCC2CO2)CCC1COCC1CO1 (centres undefined) | inactive | – | – | inactive | inactive | inactive | inactive | inactive | – |
| O=C1NCN(c2ccccc2)C12CCN(CCCC(c1ccc(F)cc1)c1ccc(F)cc1)CC2 | 29.8 µM (active) | – | inactive | – | – | – | inactive | – | – |
| CCCCNc1c(C(=O)OCC)c(C)nc2c1cnn2CC | inactive | – | inactive | – | inactive | inactive | inactive | 0.0422 µM (active) | – |
| CCCCCCC(C)Nc1ccc(Nc2ccccc2)cc1 (centres undefined) | inactive | – | inactive | inactive | – | – | inactive | 27.3 µM (active) | – |
| CC(O)C#CC(C)O (centres undefined) | inactive | – | – | – | 53.9 µM (active) | 60.5 µM (active) | inactive | 24.1 µM (active) | – |
| Cc1nc(Nc2ncc(C(=O)Nc3c(C)cccc3Cl)s2)cc(N2CCN(CCO)CC2)n1 | inactive | – | – | inactive | 0.075 µM (active) | – | inactive | inactive | – |
| Clc1ccc(C(Cn2ccnc2)OCc2ccsc2Cl)c(Cl)c1 (centres undefined) | inactive | – | inactive | inactive | – | – | inactive | 11.9 µM (active) | – |
| CCCCC(CC)COC(=O)c1ccc(O)cc1 (centres undefined) | inactive | – | – | inactive | inactive | 54.3 µM (active) | inactive | – | – |
| [O]=[Zr] | inactive | – | inactive | – | – | inactive | inactive | – | – |
| O=S(=O)(O)CCCN1CCOCC1 | inactive | – | – | inactive | inactive | inactive | inactive | inactive | – |
| Cc1cc(Nc2ccc(O)cc2)ccc1N | 48.3 µM (active) | – | – | – | 30.5 µM (active) | 24.2 µM (active) | inactive | – | – |
| CC(C)c1cccc(C(C)C)c1N1C(=O)c2ccc(O)cc2C1=O | inactive | – | – | inactive | – | inactive | inactive | 13.7 µM (active) | – |
| O=C(O)CC(=O)O | inactive | – | – | inactive | inactive | inactive | inactive | – | – |
| CCCCCCCOC(=O)c1ccc(O)cc1 | inactive | – | inactive | – | inactive | inactive | inactive | 43.3 µM (active) | – |

| SMILES | Potency [1] | Potency [2] | Potency [3] | Potency [4] | Potency [5] | Potency [6] | Potency [7] | Potency [8] | Potency [9] |
| --- | --- | --- | --- | --- | --- | --- | --- | --- | --- |
| COC(=O)NCCC[Si](OC)(OC)OC | inactive | – | inactive | inactive | inactive | – | inactive | inactive | – |
| CC1=C(/C=C/C(C)=C/C=C/C(C)=C\C=O)C(C)(C)CCC1 | inactive | – | – | inactive | – | – | inactive | 25.8 µM (active) | – |
| CCN(CC)c1ccc(N)cc1 | 17.7 µM (active) | – | inactive | inactive | 35.3 µM (active) | – | inactive | 4.99 µM (active) | – |
| C=CCCCCCCC=C | inactive | – | inactive | – | – | – | inactive | 30.7 µM (active) | – |
| O=C(Nc1ccc(Cl)cc1)Nc1ccc(Cl)c(C(F)(F)F)c1 | 11.9 µM (active) | – | inactive | inactive | inactive | – | inactive | 7.5 µM (active) | – |
| SCCCCCCCCS | inactive | – | – | inactive | inactive | inactive | inactive | inactive | – |
| C=CC(=C)CCC=C(C)C | inactive | – | inactive | – | – | inactive | inactive | inactive | – |
| CCOC(=O)CN | inactive | – | inactive | inactive | inactive | inactive | inactive | inactive | – |
| CC1CCCNC1 (centres undefined) | inactive | – | inactive | inactive | – | 42.4 µM (active) | inactive | 26.7 µM (active) | – |
| O=C1NC2CCCCN2C12CCN(CCCN1c3ccccc3CCc3ccc(Cl)cc31)CC2 (centres undefined) | 26.6 µM (active) | – | – | – | 26.6 µM (active) | 29.8 µM (active) | inactive | 21.1 µM (active) | – |
| CC(C)N=C(N)/N=C(\N)Nc1ccc(Cl)cc1 | inactive | – | inactive | inactive | – | inactive | inactive | – | – |
| CCCCCCCCCC(=O)N(C)C | inactive | – | – | inactive | inactive | inactive | inactive | – | – |
| CCCCCCOc1cc(C)c(O)c(C)c1C | inactive | – | inactive | – | – | 61.9 µM (active) | inactive | – | – |
| CC(C(O)c1ccccc1)N(C)CCOC(c1ccccc1)c1ccccc1 (centres undefined) | 29.8 µM (active) | – | inactive | – | – | – | inactive | 21.1 µM (active) | – |
| Oc1c(Br)cc(Br)c2cccnc12 | inactive | – | inactive | inactive | 7.5 µM (active) | – | inactive | 2.37 µM (active) | – |
| CCC(=O)OCCc1ccccc1 | inactive | – | inactive | – | – | – | inactive | – | – |
| CC(C)(C)CC(C)(C)c1ccccc1O | inactive | – | inactive | – | 54.8 µM (active) | 48.8 µM (active) | inactive | – | – |
